PubChem BioAssay (EPA / NIEHS)
Active and inactive are the calls of the source. Rule for the calls: active = hit-call score of the fitted dose curve at least 0.9, where 1 is the maximum; inactive = score below 0.9.

experiment: ATG_RORE_CIS: Attagene CIS-FACTORIAL HepG2 Assay for human RAR-related Orphan Receptor Element (RORE) (AID 2282959); details: HepG2 Attagene cis-factorial RORE reporter, mRNA; actives raise or lower the signal
Description: ATG_CIS is a cell-based, multiplexed-readout assay that uses HepG2, a human liver cell line, with measurements taken at 24 hours after chemical dosing in a 24-well plate.ATG_RORE_CIS is one of 52 assay component(s) measured or calculated from the ATG_CIS assay. It is designed to make measurements of mRNA induction, a form of inducible reporter, as detected with fluorescence intensity signals by Reverse transcription polymerase chain reaction (RT-PCR) and Capillary electrophoresis technology.Data from the assay component ATG_RORE_CIS was analyzed into 1 assay endpoint. This assay endpoint, ATG_RORE_CIS, was analyzed with bidirectional fitting relative to DMSO as the negative control and baseline of activity. Using a type of inducible reporter, measures of mRNA for gain or loss-of-signal activity can be used to understand the reporter gene at the transcription factor-level as they relate to the gene RORA and RORB and RORC. Furthermore, this assay endpoint can be referred to as a primary readout, because this assay has produced multiple assay endpoints where this one serves a reporter gene function. To generalize the intended target to other relatable targets, this assay endpoint is annotated to the nuclear receptor intended target family, where the subfamily is orphan.
Human liver HepG2 cells are transiently transfected with multiple reporter transcription units (MRTUs) in 6-well plates using FuGene 6 reagent (Roche; 3 ml FuGene/1 mg DNA). The MRTU constructs are regulated by a cis-regulating element (promoter). […] A major difference between the CIS and TRANS system is that in CIS activities of endogenous TFs are measured, whereas the TRANS assay evaluates changes in activities of exogenous, chimeric NR-Gal4 proteins. […] At the end of 24 hour incubation, total RNA was isolated using TriZol reagent (Invitrogen). The isolated RNA is then reverse-transcribed using oligo(dT) primer and Mo-MLV reverse transcriptase (Invitrogen) with DNAse I (Ambion) treatment for 30 min. The one-tenth of the produced cDNA was amplified by PCR using Taq DNA polymerase (Invitrogen) and two reporter sequence-specific primers. The PCR products were fluorescently labeled by primer extension with 6-arboxyfluorescein (6-FAM) 5'-labeled reporter sequence-specific primer (2 min at 95 C, 20 s at 68 C and 10 min at 72 C) and these products were digested with 5U of HpaI (New England Biolabs) for 2h at 37 C. The fragments were purified using Qiaquick PCR columns (Qiagen), analyzed on an ABI 3130xL genetic analyzer (Applied Biosystems) with peak positions identified by using a set of X-rhodamine (ROX)-labeled MapMarker1000 molecular weight standards (BioVentures). The raw capillary electrophoresis data was processed using Attagraph software (Attagene).

SMILES	outcome	AC50
CCCCN(CC)c1c([N+](=O)[O-])cc(C(F)(F)F)cc1[N+](=O)[O-]	inactive	–
CCOC(=O)CC(SP(=O)(OC)OC)C(=O)OCC (stereo not given)	inactive	–
CC[C@H](C)[C@H]1O[C@]2(C=C[C@@H]1C)C[C@@H]1C[C@@H](C/C=C(\C)[C@@H](O[C@H]3C[C@H](OC)[C@@H](O[C@H]4C[C@H](OC)[C@@H](NC)[C@H](C)O4)[C@H](C)O3)[C@@H](C)/C=C/C=C3\CO[C@@H]4[C@H](O)C(C)=C[C@@H](C(=O)O1)[C@]34O)O2	inactive	–
CCOP(=S)(Oc1cnc(C(C)(C)C)nc1)OC(C)C (stereo not given)	–	13.1 µM (active)
O=c1ccc(=O)[nH][nH]1	inactive	–
CSC1=N[C@@](C)(c2ccccc2)C(=O)N1Nc1ccccc1	inactive	–
CCc1cnc(C2=NC(C)(C(C)C)C(=O)N2)c(C(=O)O)c1 (stereo not given)	inactive	–
COc1cccc(C(=O)NN(C(=O)c2cc(C)cc(C)c2)C(C)(C)C)c1C	inactive	–
C=C(C)[C@H]1Cc2c(ccc3c2O[C@@H]2COc4cc(OC)c(OC)cc4[C@@H]2C3=O)O1	inactive	–
CC(=NC#N)N(C)Cc1ccc(Cl)nc1	inactive	–
C#CC(C)(C)NC(=O)c1cc(Cl)cc(Cl)c1	inactive	–
CCCCOC(=O)[C@@H](C)Oc1ccc(Oc2ccc(C#N)cc2F)cc1	inactive	–
N#CSCSC#N	inactive	–
COP(=O)(OC)OC(Br)C(Cl)(Cl)Br (stereo not given)	inactive	–
C#CCC1=C(C)C(OC(=O)C2C(C=C(C)C)C2(C)C)CC1=O (stereo not given)	inactive	–
CC(C1CC1)C(O)(Cn1cncn1)c1ccc(Cl)cc1 (stereo not given)	inactive	–
CC(C)=CC1C(C(=O)OCN2C(=O)C3=C(CCCC3)C2=O)C1(C)C (stereo not given)	–	50 µM (active)
COP(=O)(OC)SCn1c(=O)oc2cc(Cl)cnc21	inactive	–
CCNc1nc(Cl)nc(NC(C)(C)C#N)n1	inactive	–
Cc1nn(-c2cc(NS(C)(=O)=O)c(Cl)cc2Cl)c(=O)n1C(F)F	inactive	–

SMILES	outcome	AC50
CCCSP(=O)(OCC)SCCC	inactive	–
O=C(O)c1cc(Oc2ccc(C(F)(F)F)cc2Cl)ccc1[N+](=O)[O-]	inactive	–
CCCCSP(=O)(SCCCC)SCCCC	inactive	–
COP(=O)(OC)C(O)C(Cl)(Cl)Cl (stereo not given)	inactive	–
CNc1cnn(-c2cccc(C(F)(F)F)c2)c(=O)c1Cl	–	27.6 µM (active)
CCCSP(=O)(OCC)Oc1ccc(Br)cc1Cl (stereo not given)	inactive	–
CCOP(=S)(OCC)Oc1cc(C)nc(C(C)C)n1	inactive	–
CCOP(=S)(OCC)Oc1ccc2c(C)c(Cl)c(=O)oc2c1	inactive	–
CON=C(C(=O)OC)c1ccccc1CON=C(C)c1cccc(C(F)(F)F)c1	inactive	–
CC1(C(=O)Nc2ccc(O)c(Cl)c2Cl)CCCCC1	–	50 µM (active)
O=[N+]([O-])c1cc(C(F)(F)F)c(Cl)c([N+](=O)[O-])c1Nc1ncc(C(F)(F)F)cc1Cl	inactive	–
CC(C)N(C(=O)SCC(Cl)=C(Cl)Cl)C(C)C	inactive	–
CCOP(=O)(SC(C)CC)N1CCSC1=O (stereo not given)	inactive	–
CCOP(=S)(OCC)Oc1ccc([N+](=O)[O-])cc1	inactive	–
Cc1ccn2nc(S(=O)(=O)Nc3c(F)cccc3F)nc2n1	inactive	–
Nc1nc(N)nc(NC2CC2)n1	inactive	–
CN(C)C(=O)Nc1cccc(C(F)(F)F)c1	inactive	–
CCC(=NOC/C=C/Cl)C1=C(O)CC(C2CCOCC2)CC1=O (stereo not given)	inactive	–
COP(=O)(NC(C)=O)SC (stereo not given)	inactive	–
CC1=NNC(=O)N(/N=C/c2cccnc2)C1	inactive	–
